{"source": "PubChem BioAssay AID651640", "about": "(Broad Institute, 2012)", "note": "The whole screen tested about 350,000 compounds, of which about 6,000 (1.7%) were called active. Roughly 5% stayed inconclusive and do not appear here. For the sample, actives were picked, then their nearest neighbours and some compounds at random. A number with no mark means an inactive call. Rule as the data show it: active = CPE inhibition above about 20% (passing the limit was not always enough); inconclusive = no clear call, values can overlap the other calls; tested in BHK-21 cells."}
{"experiment": "inhibitors of DENV2 cytopathic effect, primary screen, cell-based, plate reader, single concentration (AID 651640);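 also: 0% = median of neutral control wells and 100% = median of positive control wells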", "conditions": "DENV2-infected cells, cytopathic effect rescue, at 9.99 µM, hits give high values"}
{"smiles": "COc1ccc2c3c([nH]c2c1)[C@@H](CO)N(Cc1ccccc1F)CC31CN(C(=O)C2CC2)C1", "CPE inhibition": "2.19%"}
{"smiles": "C[C@@H]1CN([C@@H](C)CO)C(=O)c2cc(NC(=O)Nc3cccc4ccccc34)ccc2O[C@@H](C)CCCCO[C@@H]1CN(C)S(=O)(=O)c1ccc(Cl)cc1", "CPE inhibition": "-12.5%"}
{"smiles": "COc1ccccc1CNC(=O)C[C@H]1CC[C@@H](NC(=O)CN(C)C)[C@@H](CO)O1", "CPE inhibition": "-1.02%"}
{"smiles": "C[C@@H]1CN([C@@H](C)CO)C(=O)c2cc(NC(=O)Nc3cccc4ccccc34)ccc2O[C@H]1CN(C)Cc1ccc(Oc2ccccc2)cc1", "CPE inhibition": "29.3% (active)"}
{"smiles": "CC(C)(O)C#Cc1ccc([C@H]2[C@@H](CO)N3CCCCN(C(=O)c4ccncc4)C[C@H]23)cc1", "CPE inhibition": "0.094%"}
{"smiles": "C[C@H](CO)N1C[C@H](C)[C@H](CN(C)S(=O)(=O)c2ccccc2)Oc2c(NC(=O)Nc3ccccc3)cccc2C1=O", "CPE inhibition": "-3.55%"}
{"smiles": "O=C(NC[C@@H]1[C@H](c2ccccc2)[C@H](CO)N1CC1CCCC1)c1cccnc1", "CPE inhibition": "54.5% (active)"}
{"smiles": "N#Cc1cccc(-c2ccc([C@H]3[C@@H](CO)N[C@@H]3CNC(=O)C3CCC3)cc2)c1", "CPE inhibition": "-1.99%"}
{"smiles": "CCOC(=O)C1(Cc2ccccc2C)CCCN(C(=O)CN2C(=O)CSC2=O)C1", "note": "(stereo unspecified)", "CPE inhibition": "1.33%"}
{"smiles": "COc1ccc(S(=O)(=O)Nc2ccc3c(c2)CC(=O)N([C@H](C)CO)C[C@H](C)[C@H](CN(C)C(=O)Nc2ccccc2)O3)cc1", "CPE inhibition": "-6.98%"}
{"smiles": "CCS(=O)(=O)N1Cc2cc(C(=O)N(C)C)nc(-c3cccc(-c4ccc(C#N)cc4)c3)c2[C@H]1CCO", "CPE inhibition": "20.3% (active)"}
{"smiles": "CCCC(=O)N1CC2(C1)CN(C(=O)COC)[C@@H](CO)c1c2c2ccc(OC)cc2n1C", "CPE inhibition": "10.6%"}
{"smiles": "COc1ccc(CN(C)C[C@H]2Oc3ccc(NC(=O)CCN4CCOCC4)cc3C(=O)N([C@@H](C)CO)C[C@H]2C)cc1", "CPE inhibition": "8.91%"}
{"smiles": "COc1ccccc1C(=O)NCCC(=O)NCC(c1ccco1)N1CCCCC1", "note": "(stereo unspecified)", "CPE inhibition": "-2.74%"}
{"smiles": "CCCC#Cc1ccc2c(c1)O[C@H](CN(C)C(=O)c1ccncc1)[C@H](C)CN([C@H](C)CO)S2(=O)=O", "CPE inhibition": "-4.65%"}
{"smiles": "COc1ccc2c3c([nH]c2c1)[C@@H](CO)N(C(=O)c1cccc(F)c1)CC31CN(C(C)=O)C1", "CPE inhibition": "-11.3%"}
{"smiles": "OC[C@@H]1[C@H](c2ccc(C3=CCCC3)cc2)[C@H]2CN(Cc3ccncc3)CCCCN12", "CPE inhibition": "41% (active)"}
{"smiles": "CCCNC(=O)N1CC2(C1)CN(Cc1cccc(F)c1)[C@@H](CO)c1[nH]c3cc(OC)ccc3c12", "CPE inhibition": "136% (active)"}
{"smiles": "O=C(CC1CC1)N1[C@@H]2CN(S(=O)(=O)c3ccccc3F)c3ccccc3[C@@H]2[C@@H]1CO", "CPE inhibition": "2.67%"}
{"smiles": "COC(=O)[C@]1(Cc2ccccc2)NC=C(C(=O)c2ccccc2)[C@@H]1c1cccc(OC)c1", "CPE inhibition": "-11.9%"}
{"smiles": "CC(C)NC(=O)Nc1ccc2c(c1)C(=O)N([C@H](C)CO)C[C@@H](C)[C@@H](CN(C)S(=O)(=O)c1cccs1)OCCCC[C@@H](C)O2", "CPE inhibition": "-0.241%"}
